Gli-Sufu antag: blocks Gli-Sufu signaling in a luciferase reporter; Sufu-KO-LIGHT fibroblasts, Gli luciferase reporter luminescence; inhibition, % at 5 µM; hit rate 0.74% among 340,000;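 active = inhibition above about 55%, limit read from the data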;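 also: 0% = DMSO-treated cells and 100% = wells with medium but no cells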
697 NFkB inh: lowers PMA/ionomycin-induced NF-kB signal in 697 B cells; 697 B-cell NF-kB luciferase reporter, 16 h; hit rate 0.33% among 330,000; inhibition, % at 4 µM; in the data active = inhibition above about 35%
aSyn 5UTR inh: MLPCN primary screen, SNCA 5' untranslated region; alpha-synuclein 5'UTR reporter, inhibitor activity; inhibition, % (tested at 7.5 µM); AID 1813; hit rate 0.82% among 300,000; in the data active = inhibition above about 60%;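 also: H4 neuroglioblastoma cells stably carrying SNCA 5'UTR luciferase fusion; 0% = DMSO wells and 100% = positive control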
Jurkat NFkB inh: lowers PMA/ionomycin-induced NF-kB signal in Jurkat cells. AID 435003. hit rate 0.53% among 330,000. inhibition, % at 4 µM. PMA/ionomycin-induced NF-kB luciferase reporter, luminescence; in the data active = inhibition above about 50%
KLF5 inh: kruppel-like factor 5 inhibition; DLD-1 KLF5 promoter-luciferase reporter, luminescence; inhibition, % at 5 µM; hit rate 0.23% among 290,000;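 active = inhibition above a per-plate limit of that plate's mean compound inhibition plus 3 SD, cut at about 60% in these data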;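 also: 0% = DMSO wells and 100% = LY294002 at 200 µM; higher means less KLF5 promoter-driven luciferase light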
Mdm2-MdmX inh: inhibitors of human Mdm2/MdmX interaction; O15151+Q00987; SaOS-2 split-luciferase Mdm2/MdmX complementation, luminescence; inhibition, % at 8 µM; hit rate 3% among 330,000; AID 485346;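 active = inhibition of at least 50% at 8 µM in the primary screen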
Target sequence (O15151 whole entry, looked up): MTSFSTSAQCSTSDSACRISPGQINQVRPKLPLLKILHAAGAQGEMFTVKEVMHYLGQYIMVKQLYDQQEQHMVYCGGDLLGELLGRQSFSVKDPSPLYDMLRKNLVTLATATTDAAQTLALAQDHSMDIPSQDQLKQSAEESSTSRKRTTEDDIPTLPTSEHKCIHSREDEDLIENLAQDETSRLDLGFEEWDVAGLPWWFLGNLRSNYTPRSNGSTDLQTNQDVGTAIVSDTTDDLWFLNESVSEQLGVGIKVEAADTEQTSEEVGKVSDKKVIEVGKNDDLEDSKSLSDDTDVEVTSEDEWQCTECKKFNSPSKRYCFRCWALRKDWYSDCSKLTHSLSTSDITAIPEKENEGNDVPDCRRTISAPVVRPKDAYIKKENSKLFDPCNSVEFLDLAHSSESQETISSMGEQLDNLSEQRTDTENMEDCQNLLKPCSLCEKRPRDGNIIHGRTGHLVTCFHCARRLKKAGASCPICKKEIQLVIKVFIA
Target sequence (Q00987 whole entry, looked up): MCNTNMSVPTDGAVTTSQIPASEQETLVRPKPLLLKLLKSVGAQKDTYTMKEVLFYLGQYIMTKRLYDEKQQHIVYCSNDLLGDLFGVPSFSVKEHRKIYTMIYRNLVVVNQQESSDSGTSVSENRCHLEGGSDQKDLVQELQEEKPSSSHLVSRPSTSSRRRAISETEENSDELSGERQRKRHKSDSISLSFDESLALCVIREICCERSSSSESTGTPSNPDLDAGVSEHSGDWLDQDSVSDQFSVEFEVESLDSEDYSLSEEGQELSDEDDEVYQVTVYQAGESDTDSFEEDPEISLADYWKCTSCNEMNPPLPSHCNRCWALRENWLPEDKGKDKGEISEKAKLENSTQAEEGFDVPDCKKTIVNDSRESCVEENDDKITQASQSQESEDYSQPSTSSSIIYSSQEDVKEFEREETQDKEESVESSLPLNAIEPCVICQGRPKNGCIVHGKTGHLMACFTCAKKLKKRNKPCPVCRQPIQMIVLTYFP
Mdm2-MdmX conf: confirmation of human Mdm2/MdmX interaction inhibitors; shares compounds with Mdm2-MdmX inh; Mdm2-MdmX binding, luminescent assay; inhibition, % at 8 µM; hit rate 55% among 10,000; AID 489028; in the data active = inhibition above about 40%
FLuc counter: counter-screen for Mdm2/MdmX inhibitors: full-length luciferase | hit rate 77% among 6,200 | SaOS-2 full-length luciferase counterscreen, luminescence | inhibition, % at 8 µM | shares compounds with Mdm2-MdmX inh;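 active = mean inhibition at 8 µM reaching about 37%, which flags the compound as non-specific, limit read from the data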;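 also: p53-null SaOS-2 cells with luciferase driven by a doxycycline-inducible promoter; compound on cells about two nights before reading with doxycycline added after day one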
Gli antag conf: Gli-SUFU antagonism confirmation, single concentration | shares compounds with Gli-Sufu antag | hit rate 40% among 2,500 | inhibition, % at 5 µM | AID 602428 | Sufu-KO-LIGHT cells, Gli luciferase reporter, luminescence;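 active = mean inhibition at 5 µM reaching about 45%, limit read from the data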;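 also: plate controls were DMSO-treated cells for no effect and wells lacking cells for full effect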
Gli cytotox: cytotoxicity counter-screen for Gli-SUFU antagonists; shares compounds with Gli-Sufu antag; Sufu-KO-LIGHT cells cytotoxicity, ATP luminescence; cytotoxicity, % at 5 µM; hit rate 32% among 2,500;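 active = mean cytotoxicity at 5 µM above about 25%, limit read from the data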;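 also: cells exposed to compound overnight for roughly 16 to 18 hours; plate controls were DMSO wells with cells for no effect and medium without cells for full effect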
Wnt3a counter: Wnt3a reporter inhibition counter-screen; inhibition, % at 6.25 µM; hit rate 20% among 2,500; shares compounds with Gli-Sufu antag; Wnt-LIGHT cells, Wnt3a-driven luciferase reporter, luminescence; AID 651995;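 active = mean inhibition above about 25%, limit read from the data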
Numbers without * were called inactive; nt = no result shown. An excerpt weighted towards active compounds, which were near 4.1% of everything screened.

SMILES	Gli-Sufu antag	697 NFkB inh	aSyn 5UTR inh	Jurkat NFkB inh	KLF5 inh	Mdm2-MdmX inh	Mdm2-MdmX conf	FLuc counter	others
Cc1nc(SCC(=O)Nc2nccs2)c(C#N)c(C)c1C	-0.8	-204.6	nt	24.1	nt	68.2*	51.0*	110.3*
O=C(OCC(=O)N1CCCC1)c1cc(=O)c2ccccc2o1	53.7	8.9	nt	-16.9	nt	1.9	nt	nt	Gli antag conf=14.8;Gli cytotox=7.5;Wnt3a counter=-1.3
CCOc1ccc(OCc2ccc(C(=O)NN=Cc3ccc[nH]3)cc2)cc1	79.5*	-87.2	nt	-16.0	nt	83.5*	73.0*	28.0	Gli antag conf=79.8*;Gli cytotox=17.7;Wnt3a counter=-20.5
Nc1ccc(C(=O)N/N=C\c2cc(N=Nc3cccc4ccccc34)ccc2O)cc1	66.6*	-56.8	50.4	7.1	3.8	57.1*	67.2*	36.2*	Gli antag conf=65.5*;Gli cytotox=40.5*;Wnt3a counter=58.7*
Cc1ccc(-c2cc3cccc[n+]3cc2-c2ccc(C)cc2)cc1	86.4*	-81.4	50.6	49.5	14.6	52.3*	42.7*	47.5*	Gli antag conf=89.5*;Gli cytotox=27.3*;Wnt3a counter=48.1*
CCOC(=O)c1oc2ccc(S(=O)(=O)n3nc(-c4ccc(Cl)cc4)cc3N)cc2c1C	54.4	-61.4	26.6	37.9	-19.2	61.8*	54.1*	56.8*	Gli antag conf=8.0;Gli cytotox=18.5;Wnt3a counter=-10.9
COc1ccc(C2=NN(C(=O)/C=C/c3ccccc3)C(c3ccccc3)C2)c(OC(C)=O)c1 (centres undefined)	2.4	13.9	9.0	16.2	-7.8	58.2*	14.9	nt
COc1cc(OC)cc(-n2nnnc2SCC(=O)N2CCCC2)c1	3.4	14.6	-5.3	-2.7	-21.0	-5.5	nt	nt
Cc1cc(Nc2ccc([N+](=O)[O-])cc2)c2ccccc2n1	55.7*	-12.4	-1.2	-4.2	-3.3	92.7*	70.0*	55.5*	Gli antag conf=37.6;Gli cytotox=13.3;Wnt3a counter=3.2
CC(=O)Nc1ccc(SCC(=O)c2cc(C)n(-c3ccccc3)c2C)cc1	51.4	-90.0	17.3	-27.2	13.9	65.4*	79.1*	93.7*	Gli antag conf=70.2*;Gli cytotox=6.2;Wnt3a counter=77.4*
CCOC(=O)c1c(NC(=O)c2nn(CC)cc2Br)c(C#N)nn1-c1ccccc1	7.0	-9.9	57.9	4.6	-12.5	-29.4	nt	nt
COC(=O)c1ccc(-c2n[nH]c(=O)c3ccccc23)cc1	-2.1	14.3	3.3	-0.9	-8.0	27.6	nt	nt
COc1ccc(-n2nc(C(=O)c3cccs3)cc(-c3nc4ccccc4[nH]3)c2=N)cc1	97.8*	-147.0	-31.6	-7.3	-24.8	97.5*	48.6*	30.8	Gli antag conf=3.5;Gli cytotox=-15.6;Wnt3a counter=-12.9
CCc1ccc(/C=C/c2c[nH]c3ccccc23)[n+](CC)c1	77.9*	3.9	9.8	36.6	-9.0	53.4*	44.0*	58.9*	Gli antag conf=82.5*;Gli cytotox=31.5*;Wnt3a counter=45.6*
Cc1nc2c(-c3ccc(Cl)cc3)cnn2c(N)c1-c1ccc(F)cc1	62.7*	-247.8	-54.7	-51.0	-53.1	87.6*	84.6*	105.0*	Gli antag conf=81.3*;Gli cytotox=18.4;Wnt3a counter=84.3*
Cc1nc2ccccc2c(N)c1C(=O)/C=C/c1ccccc1	61.3*	-35.2	-30.3	13.9	-12.8	76.3*	33.0	75.0*	Gli antag conf=14.6;Gli cytotox=-1.5;Wnt3a counter=-55.2
O=C(N[C@@H]1C/C=C\C[C@H](CC(=O)N(CCO)Cc2ccccc2)C(=O)NC[C@@H](c2ccccc2)OC1=O)OCC1c2ccccc2-c2ccccc21	66.9*	6.5	nt	-3.9	nt	50.7*	6.7	nt	Gli antag conf=65.0*;Gli cytotox=25.6*;Wnt3a counter=-5.9
O=S(=O)(c1cccc(NC(=S)N2CCN(c3ccc(F)cc3)CC2)c1)C(F)F	9.5	-17.7	10.1	10.7	21.8	6.1	nt	nt
COc1ccccc1CC(=O)NC1CCCCCC1	52.7	8.7	11.2	-0.7	-35.2	-4.2	nt	nt	Gli antag conf=19.9;Gli cytotox=23.6;Wnt3a counter=-2.7
COc1ccc(NS(=O)(=O)c2ccc3oc(=O)c4[nH]c(=O)c(=O)n(C)c4c3c2)cc1	-0.7	11.4	17.5	-0.3	10.1	1.3	nt	nt
O=C(CN1C(=O)NC2(CCc3ccccc32)C1=O)NCc1cccc(C(F)(F)F)c1 (centres undefined)	1.5	-15.6	nt	-16.3	nt	-5.6	nt	nt
O=S(=O)(c1ccc(S(=O)(=O)N2CCCC2)cc1)N1CCCCCC1	-1.7	-7.6	-8.4	0.4	0.8	-16.7	nt	nt
C[C@@H](C(=O)CC(=O)OC(C)(C)C)[C@@H](O)c1ccccc1	-4.7	19.7	4.1	3.4	-40.3	9.4	nt	nt
COc1cc(Nc2c3ccccc3nc3ccccc23)cc(OC)c1OC	61.3*	-13.2	34.3	35.6	-8.5	86.1*	54.8*	62.1*	Gli antag conf=30.9;Gli cytotox=16.0;Wnt3a counter=-42.8
Cc1ccc(N=c2c([N+](=O)[O-])nn(-c3ccc4c(c3)OCCO4)n2O)cc1F	61.0*	7.0	46.7	40.1	-4.5	79.6*	94.8*	23.7	Gli antag conf=64.7*;Gli cytotox=-1.7;Wnt3a counter=69.8*
SMILES	Gli-Sufu antag	697 NFkB inh	aSyn 5UTR inh	Jurkat NFkB inh	KLF5 inh	Mdm2-MdmX inh	Mdm2-MdmX conf	FLuc counter	others
O=C(NCC(c1ccco1)N1CCCC1)c1sc2ccccc2c1Cl (centres undefined)	51.3	-10.2	4.8	-10.9	-48.6	11.2	nt	nt	Gli antag conf=15.7;Gli cytotox=11.1;Wnt3a counter=-81.1
O=C(Nc1ccc(S(=O)(=O)N2CCOCC2)cc1)C1CCN(S(=O)(=O)c2ccccc2)CC1	0.8	-14.1	8.1	-8.1	nt	19.2	nt	nt
O=C(/C=C/c1ccco1)Nc1cccc(S(=O)(=O)N2CCOCC2)c1	13.5	-2.0	-15.6	-13.3	-15.0	6.5	nt	nt
Cn1nc(C(=O)NC2CCCN(Cc3ccccc3F)C2)c2ccccc2c1=O (centres undefined)	19.5	-31.4	29.2	3.7	-14.0	-15.1	nt	nt
Fc1ccc(-n2nnnc2-c2cnc(-c3cccs3)nc2C(F)(F)F)cc1	51.3	-44.8	7.7	11.8	-2.1	56.2*	43.5*	58.7*	Gli antag conf=56.1*;Gli cytotox=30.6*;Wnt3a counter=-13.1
Cc1ccc(-c2nnc(N3CCCCC3)c3ccccc23)cc1	2.5	-33.0	18.3	-8.2	-4.1	-22.7	nt	nt
CSc1ccc(CN2CCC(C(=O)NCc3ccc(C)cc3)CC2)cc1	3.5	23.3	4.2	13.5	-19.8	25.8	nt	nt
Nc1nc2ccccc2n1/N=C/c1ccc([N+](=O)[O-])s1	54.3	-28.2	83.4*	18.6	4.9	56.3*	47.2*	47.5*	Gli antag conf=52.6*;Gli cytotox=19.0;Wnt3a counter=-117.8
O=C(O)CSc1nnc(-c2ccc(Cl)cc2Cl)n1-c1ccccc1	-20.8	3.0	2.0	-13.0	-12.8	-6.5	nt	nt
Cc1nnc(SCC(=O)NC(C)(C)C)n1NCc1c(F)cccc1Cl	4.1	1.7	14.9	-3.1	1.6	-12.1	nt	nt
N#Cc1c(C(F)(F)F)cc(-c2ccccc2)nc1SCC(=O)Nc1sc2c(c1C#N)CCC2	68.2*	-11.4	18.3	8.2	-20.5	71.7*	64.0*	55.4*	Gli antag conf=76.3*;Gli cytotox=9.9;Wnt3a counter=54.1*
CC(=O)c1ccc(NC(=O)C(=O)c2cn(CC(=O)N3CCCCC3)c3ccccc23)cc1	-6.2	-9.0	18.4	3.1	11.3	-15.8	nt	nt
Cc1nc2cc(N3CCCCC3)c(NC(=O)c3ccncc3)cc2c(=O)n1Cc1ccc(Cl)cc1	nt	-35.1	61.8*	-20.1	-16.6	89.3*	-2.7	nt
